From PubChem BioAssay AID2825 (Sanford-Burnham Center for Chemical Genomics, 2010)
Screen size: about 330,000 compounds; about 1,300 (0.39%) were called active. The entries come from a sample that favours actives as a whole. Unmarked numbers belong to inactive results.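 Rule for the calls: active = inhibition of 50% or more; inactive = inhibition below 50%.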

Assay: blockers of yeast NLRP3/ASC/caspase-1 reporter – luminescence, uHTS, primary screen (AID 2825);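 note: plate controls were induced DMSO wells for no effect and uninduced yeast grown without galactose for full effect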
Details: Yeast reconstituted NLRP3/ASC/caspase-1, beta-gal luminescence, 24 h; at 10 µM; stronger effect = higher value

Compared with O=C(COc1coc(CN2CCN(c3ccccc3)CC2)cc1=O)Nc1ccccc1F, CCCCC(=O)Nc1ccccc1N1CCN(c2ccc(F)cc2)CC1 is higher in inhibition: 11.8% for the first, 17.7% for the second.

Going from N#Cc1ccc(OCc2nnc(-c3ccc([N+](=O)[O-])cc3)o2)cc1 to COc1ccc(-c2oc(/N=C/N3CCCC3)c(C#N)c2-c2ccc(OC)cc2)cc1, the inhibition falls from 20.8% to 15.6%.

First: O=S(=O)(c1ccc(Cl)cc1)c1nc(-c2ccco2)oc1N1CCCCC1
Second: O=C(Nc1ccc(S(=O)(=O)N2CCCCC2)cc1)C1CCN(C(=O)c2ccc(F)cc2)CC1
The inhibition of the first is higher: 22.9% for the first, 8.87% for the second.

Compared with CC1CCN(c2oc(-c3ccccc3F)nc2C#N)CC1, CC1CCN(Cc2nc3c(c(=O)n(C)c(=O)n3C)n2CCc2ccccc2)CC1 is lower in inhibition: 26.9% for the first, 21.2% for the second.

First: CC(C(=O)N=Nc1c(O)n(C)c2ccc(Br)cc12)n1cnc2ccccc2c1=O (centres undefined)
Second: CCCn1c(=O)c(C(=O)Nc2cc(C)ccn2)c(O)c2ccccc21
The inhibition of the first is lower: 7.45% for the first, 18.1% for the second.

First: COc1ccc(CC(=O)Nc2sc(Cc3ccccc3)c(C)c2C(N)=O)cc1
Second: COc1ccc2[nH]c(C(=O)Nc3ccccc3Cl)cc2c1
The inhibition of the first is higher: 25.1% for the first, -3.34% for the second.

First: O=C(CN1C(=O)/C(=C\c2ccc(C(F)(F)F)cc2)Sc2ccccc21)NCc1ccco1
Second: O=C(/C=C/c1ccco1)Nc1ccc(Oc2ccccc2)cc1
The inhibition of the first is lower: -3.88% for the first, 22.4% for the second.

Compared with C#CCN1CC(C)/C(=N/O)CC1C (centres undefined), Cc1cccc(N=C2SC(C)CN2C(=O)CN2C(=O)NC3(CCCC3)C2=O)c1 (centres undefined) is lower in inhibition: 8.21% for the first, -3.71% for the second.

Compared with CSc1ccc(CN(C)CC(=O)NCc2ccc(F)cc2)cc1, COc1ccc(OCC(=O)NCCS(=O)(=O)N2CCN(c3ccc(F)cc3)CC2)cc1 is lower in inhibition: 30.5% for the first, 7.19% for the second.

Compared with CC(Oc1ccc2c(-c3ccccc3)cc(=O)oc2c1)C(=O)NC(Cc1c[nH]c2ccccc12)C(=O)O (centres undefined), CCOc1ccc(N(C(=O)c2snc(C(N)=O)c2N)C(C(=O)NCC2CCCO2)c2c[nH]c3ccccc23)cc1 (centres undefined) is lower in inhibition: 18.5% for the first, 10.6% for the second.

Going from CCC(C)Sc1nc2c(cnn2-c2ccc(F)cc2)c(=O)[nH]1 (centres undefined) to COc1cnn(-c2ccc([N+](=O)[O-])cc2)c(=O)c1Cl, the inhibition falls from -8.33% to -39.9%.

Compared with CCCSc1nc2sc3c(c2c(=O)n1-c1ccc(OC)cc1)CCN(C)C3, CCOc1ccc(-n2c(SCC(=O)OC)nc3sc4c(c3c2=O)CCN(C)C4)cc1 is lower in inhibition: 18.1% for the first, -6.96% for the second.

Going from CCOP(=O)(OCC)C(Nc1cccc(C)c1)c1ccc(F)cc1 (centres undefined) to Cc1cc(NC(=O)c2ccc(F)cc2)ccc1NC(=O)c1ccco1, the inhibition rises from 3.8% to 12.3%.

First: Cc1ccccc1N1CCN(C2CCCN(C(=O)c3ocnc3C)C2)CC1 (centres undefined)
Second: Cn1c2ccccc2c2c(C(=O)N3CCN(c4ccc(F)cc4)CC3)cn(C3CCCC3)c(=O)c21
The inhibition of the first is higher: 25.2% for the first, 15.6% for the second.

First: Cc1onc(-c2c(Cl)cccc2Cl)c1C(=O)c1c[nH]c(C(=O)NC2CC2)c1
Second: Cc1ccccc1C(=O)NC(=S)NC1CC1
The inhibition of the first is higher: 12.6% for the first, -9.47% for the second.

Going from COc1ccc(NC(=O)C2CCC(CNC(=O)[C@@H]3Cc4ccccc4CN3)CC2)cc1 (some centres undefined) to COc1ccc(NC(=O)COC(=O)c2ccncc2)c(OC)c1, the inhibition rises from -1.77% to 18.3%.

First: O=C(CSc1nnc2c(n1)[nH]c1ccccc12)NC1CCCCC1
Second: O=C(CSc1nnc(-c2ccccc2O)o1)NC1CCCCC1
The inhibition of the first is lower: 18.6% for the first, 35.2% for the second.

First: COC(=O)CN1C(=O)[C@H]2[C@@H](/C=C/c3ccccc3)N3C(=O)CN(CC4CC4)C(=O)[C@@]3(Cc3ccccc3)[C@H]2C1=O
Second: Cc1nn(CCOc2ccccc2)c(=O)n1-c1ccccc1F
The inhibition of the first is higher: 1.91% for the first, -0.993% for the second.

First: CCOc1ccc(C2/C(=C(/O)c3ccc4c(c3)CC(C)O4)C(=O)C(=O)N2CCCn2ccnc2)cc1 (centres undefined)
Second: CCOc1ccc(OCC)c(-c2c(=O)n(OCc3ccc(Cl)cc3)c3ccccc3[n+]2[O-])c1
The inhibition of the first is higher: 15.6% for the first, 3.29% for the second.

Compared with O=C(NNC(=O)c1ccco1)Nc1ccccc1, COc1cc(NC(=O)c2cc([N+](=O)[O-])ccc2Br)ccc1NC(=O)c1ccco1 is higher in inhibition: 8.53% for the first, 20.7% for the second.

First: Cc1cc(O)c(C(=O)/C=C/c2c(F)c(F)c(F)c(F)c2F)c(=O)o1
Second: CC[C@@H](C)[C@H](NC(=O)CCc1c(C)c2cc3c4c(oc3c(C)c2oc1=O)CCCC4)C(=O)O
The inhibition of the first is lower: 12.5% for the first, 17.7% for the second.

First: COc1cc(OC)c(C(=S)N2CCCC2)cc1OC
Second: COc1cc(C(=O)N2CCN(C)CC2)cc(OC)c1OC
The inhibition of the first is higher: 16% for the first, 9.48% for the second.

Compared with O=C(COc1cccc(F)c1)Oc1ccc(C(=O)c2ccccc2)cc1, O=C(c1ccccc1)c1cc(-c2ccccn2)c(N2CCOCC2)s1 is higher in inhibition: -40.2% for the first, -6.23% for the second.

First: O=C(COC(=O)c1ccccc1SCC(=O)N1CCCC1)Nc1ccccc1OC(F)F
Second: CC(C)(c1ccccc1)c1ccc(OCCN2CCCC2)cc1
The inhibition of the first is lower: 19.4% for the first, 31.2% for the second.

First: CCOC(=O)C1CCN(Cc2c(C(=O)N3CCOCC3)nc3c(C)cccn23)CC1
Second: O=C(Oc1cccc(O)c1)C1CCCCC1
The inhibition of the first is higher: 9.59% for the first, 9.17% for the second.

First: CCN(CC)C(=O)c1sc2nc(-c3ccccc3)ccc2c1N
Second: COCCNc1cc(-c2ccccc2)nc2cc(-c3cccc(F)c3)nn12
The inhibition of the first is lower: 20.7% for the first, 32.2% for the second.

Compared with CN(C(=O)c1ccccn1)c1nnc(-c2ccccn2)s1, CC(OC(=O)c1cc2ccccc2[nH]1)C(=O)N(C)c1ccccc1 (centres undefined) is lower in inhibition: 9.46% for the first, -0.144% for the second.

Compared with O=C(c1cccc(S(=O)(=O)N2CCCC2)c1)N(Cc1ccco1)C1CCS(=O)(=O)C1 (centres undefined), Cc1ccc(CNC(=O)Cn2cnc(S(=O)(=O)N3CCCCC3)c2)o1 is lower in inhibition: 19.1% for the first, 4.74% for the second.

Compared with COc1ccc(C(=O)c2c(C)c(CCC#N)n3ccccc23)c(OC)c1, COc1cc(C(=O)OCc2cc(=O)n3ccsc3n2)ccc1OC(C)C is higher in inhibition: 3.12% for the first, 16.3% for the second.

First: O=C(c1[nH]ncc1-c1ccc(Cl)cc1)C1CO1 (centres undefined)
Second: Cc1ccc(-c2cn(S(=O)(=O)c3cccc([N+](=O)[O-])c3)nc2N)cc1
The inhibition of the first is higher: 2.92% for the first, -10.8% for the second.

First: Cc1c(Cl)c([N+](=O)[O-])nn1CCCC(=O)NC(C)c1ccccc1 (centres undefined)
Second: O=C(CCNC(=O)c1ccccc1)NN=Cc1ccc(Br)o1
The inhibition of the first is lower: 7.95% for the first, 20.8% for the second.

First: COC(=O)CCNC(=O)c1ccc2[nH]c(C)c(C)c2c1
Second: COc1cccc(C(=O)NC(=O)Nc2nc(C)cc(C(F)(F)F)n2)c1
The inhibition of the first is lower: -4.49% for the first, 6.49% for the second.

Going from Cc1cc(C)c(C#N)c(SCc2ccc3c(c2)OCO3)n1 to Cc1snc(SCc2c(F)cccc2Cl)c1C#N, the inhibition rises from 7.1% to 18.9%.

Compared with C=CCn1c(=O)c(C(=O)Nc2ncccc2O)c(O)c2ccccc21, CCOc1ccc(N2C(=O)CSC2=NC#N)cc1 is lower in inhibition: 22.7% for the first, 11.9% for the second.

First: CS(=O)(=O)N(Cc1nc2sc3c(c2c(=O)[nH]1)CCCC3)C1CCCCC1
Second: CC(C)NC(=S)NN=C1CCCCCCCCCCC1
The inhibition of the first is lower: 19.1% for the first, 26.8% for the second.

Going from Cc1cc(Cl)nc(NC(=O)Nc2cccc(Cl)c2)n1 to O=C1CSC(=S)N1c1ccc(Cl)c(Cl)c1, the inhibition rises from 25.9% to 41.8%.

First: CCOC(=O)C1=C(C)NC(C)=C(C(=O)OCC)C1C1=COCCO1
Second: COc1cc(N2C(=O)CC3(CCCC3)CC2=O)cc(OC)c1OC
The inhibition of the first is higher: 22.7% for the first, 3.58% for the second.

First: Cc1ccc2nsnc2c1S(=O)(=O)N1CCCC1C(=O)O (centres undefined)
Second: O=C(c1ccncc1)N1CCN(S(=O)(=O)c2cc(C(F)(F)F)cc(C(F)(F)F)c2)CC1
The inhibition of the first is higher: 14.6% for the first, 6.83% for the second.

For COc1ccc(S(=O)(=O)N2CCOC23CCN(S(=O)(=O)c2ccc([N+](=O)[O-])cc2)CC3)cc1, the inhibition was 23.5%.

In the case of N#Cc1nc(COc2ccc(Cl)cc2)oc1N1CCCC1, the inhibition is reported as 55.6% (active).
With Cc1ccc(OCc2nc(C#N)c(N3CCCC3)o2)cc1 the inhibition was 63% (active).
For CCSc1nc2sc3c(c2c(=O)n1-c1ccc(C)cc1)CCN(C)C3, the inhibition was 58.9% (active).
For CCCc1nc2c(c(=O)c3ccccc3n2C)c(=O)n1C1CCCCCC1, the inhibition was 64.7% (active).
With C[C@@H]1C[C@@H]2O[C@H]2/C=C\C=C\C(=O)Cc2c(Cl)c(O)cc(O)c2C(=O)O1 the inhibition was 53.1% (active).
For O=C(CSc1ncnc2c1oc1ccccc12)NC1CCCC1, the inhibition was 52% (active).
In the case of COc1ccccc1C(=O)Nc1ccc(NC(=O)c2ccco2)c(C)c1, the inhibition is reported as 50.8% (active).
In the case of O=C(Nc1ccc(Oc2ccccc2)cc1)c1ccco1, the inhibition is reported as 50.8% (active).
In the case of CN(C)c1ccnc2sc(C(=O)c3ccccc3)c(N)c12, the inhibition is reported as 64.4% (active).
With O=C(Nc1ccccc1)c1cc2ccccc2[nH]1 the inhibition was 58.5% (active).
In the case of CC(C)(c1ccccc1)c1ccc(OCCN)cc1, the inhibition is reported as 54.5% (active).
With Nc1c(-c2cccc(Cl)c2)cnn1-c1cccc([N+](=O)[O-])c1 the inhibition was 50.4% (active).
With Cc1ccc(CSc2nsc(C)c2C#N)cc1 the inhibition was 63.5% (active).
In the case of Cn1c(=O)c(C(=O)Nc2ncccn2)c(O)c2ccccc21, the inhibition is reported as 50.1% (active).
For Cc1cc(C)nc(NC(=O)Nc2ccccc2C(F)(F)F)n1, the inhibition was 54.9% (active).
In the case of COc1cc(N2C(=O)CSC2=S)cc(OC)c1OC, the inhibition is reported as 58.3% (active).
In the case of O=C1CSC(=S)N1c1ccc(O)cc1, the inhibition is reported as 81.7% (active).
